Several values for one entry are separate records, joined by “and”; a condition that tells them apart may be missing. Equal entries are not always repeated. Structures can show the parent of a compound that is named as a salt.
Columns and labels:
Assay in all cases: cell viability relative to vehicle control; higher = less cytotoxic
Conditions in all cases: 10 µM
K562 = test system: K562
Procedure, shortened: (§1)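 CRISPR-edited mutant clones and isogenic wild-type clones from four leukaemia lines were screened against Selleck bioactive, kinase and epigenetic probe libraries, with identity-inconsistent compounds excluded. Each compound was acoustically dispensed at a single 10 µM dose into 384-well plates holding 2000 cells in 50 µL medium per well. After 48 h the supernatant was removed and CellTiter-Glo luminescence was read. Viability was expressed as percent of the on-plate vehicle control and analysed in Genedata Screener.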

MARIMO = test system: MARIMO
Procedure, shortened: as §1

MOLM14 = test system: MOLM14
Procedure, shortened: as §1

OCI-AML2 = test system: OCI-AML2
Procedure, shortened: as §1

Row | Structure (SMILES) | cell viability (K562; SRSF2 genotype: SRSF2 P95H/wt) | cell viability (K562; SRSF2 genotype: SRSF2 wt/wt) [%] | cell viability (MARIMO; SRSF2 genotype: SRSF2 P95H/wt) [%] | cell viability (MARIMO; SRSF2 genotype: SRSF2 wt/wt) [%] | cell viability (MOLM14; SRSF2 genotype: SRSF2 P95H/wt) [%] | cell viability (MOLM14; SRSF2 genotype: SRSF2 wt/wt) [%] | cell viability (OCI-AML2; SRSF2 genotype: P95H/wt) [%] | cell viability (OCI-AML2; SRSF2 genotype: wt/wt) [%]
1 | OC(c1cc(-c2ccc(Cl)cc2)nc2ccccc12)C1CCCCN1 (stereo not drawn) [Vacquinol-1] | 0.22% and 0.74% | 0.11 | 0.1 | 0.17 | 0.03 | 0.14 | 0.05 | 0.39
2 | CC(C)c1nc(N(C)S(C)(=O)=O)nc(-c2ccc(F)cc2)c1/C=C/[C@@H](O)C[C@@H](O)CC(=O)O [Rosuvastatin Calcium] | 103% and 107% | 101 | 94.8 | 96.5 | 112 | 105 | 105 | 102
3 | CC(=C(CCOC(=O)C(C)C)SSC(CCOC(=O)C(C)C)=C(C)N(C=O)Cc1cnc(C)nc1N)N(C=O)Cc1cnc(C)nc1N (stereo in doubt) [Sulbutiamine] | 99% and 93.5% | 93.6 | 84.7 | 95.4 | 84.2 | 90.8 | 84.7 | 93.6
4 | C[C@@H](CN1CC(=O)NC(=O)C1)N1CC(=O)NC(=O)C1 [Dexrazoxane] | 113% and 103% | 110 | 88.2 | 96.9 | 89.8 | 97.9 | 96.8 | 99.9
5 | CN(C)CCC(c1ccc(Cl)cc1)c1ccccn1 (stereo not drawn) [Chlorpheniramine Maleate] | 100% and 106% | 98.2 | 91.4 | 105 | 94.7 | 101 | 99.4 | 99.1
6 | O=C1C(c2c(O)[nH]c3ccccc23)=Nc2ccccc21 [Indirubin] | 92.2% and 98.7% | 87.3 | 92.3 | 87.8 | 87.5 | 87.9 | 91.8 | 92.9
7 | O=P(O)(O)Oc1cccc2ccccc12 [1-Naphthyl phosphate potassium salt] | 104% and 95% | 97.8 | 87.5 | 107 | 91.7 | 104 | 83.9 | 91.1
8 | CCC/C=C1\OC(=O)C2=C1CCC=C2 [Ligustilide] | 84.1% and 83.7% | 85.5 | 60.9 | 65.6 | 52.7 | 49.4 | 64.8 | 63.9
9 | CC(NC(=O)c1ccccc1/N=C/c1c(O)ccc2ccccc12)c1ccccc1 (stereo not drawn) [Sirtinol] | 93% and 101% | 103 | 102 | 98.7 | 94.7 | 101 | 103 | 102
10 | Cc1cc(C2CCCCC2)n(O)c(=O)c1 [Ciclopirox (Penlac)] | 54.8% and 52% | 42.2 | 14.8 | 21.8 | 7.11 | 2.18 | 15.5 | 16.3
11 | Oc1ccc2c(c1)OCO2 [Sesamol] | 96.7% and 82% | 83.8 | 76.8 | 88.2 | 86.5 | 88 | 92 | 92.1
12 | Cc1ccc(C(=O)N(CCCN)[C@@H](c2nc3cc(Cl)ccc3c(=O)n2Cc2ccccc2)C(C)C)cc1 | 0.81% and 1.13% | 0.6 | 0.37 | 0.68 | 0.2 | 0.34 | 0.16 | 0.25
13 | CN(C)CCNC(=O)c1cccn2c(=O)c3cc4ccccc4cc3nc12 | 32.5% and 33.8% | 30.8 | 35 | 26.6 | 0.3 | 0.24 | 0.28 | 1.23
14 | N#CSc1cc(SC#N)c(N)nc1N | 8.53% and 15.5% | 33.9 | 4.65 | 1.5 | 3.35 | 0.44 | 0.31 | 0.95
15 | CC(C(=O)O)C(=O)O [Methylmalonate] | 102% | 100 | 98.2 | 110 | 97 | 103 | 90.5 | 107
16 | COCCNC(=O)Nc1ccc2nc(-c3cccs3)c(-c3cccs3)nc2c1 [ACSS2 inhibitor] | 82.9% and 79.4% | 84.3 | 85.1 | 97.7 | 89.1 | 94.8 | 91.5 | 95.1
17 | NC(=O)c1cnccn1 [Pyrazinamide (Pyrazinoic acid amide)] | 107% and 105% | 110 | 104 | 114 | 103 | 105 | 95.6 | 109
18 | CCOC(=O)CCC(=O)O[C@H]1[C@H](O[C@@H]2[C@@H](C)[C@H](O[C@H]3C[C@@](C)(OC)[C@@H](O)[C@H](C)O3)[C@@H](C)C(=O)O[C@H](CC)[C@@](C)(O)[C@H](O)[C@@H](C)C(=O)[C@H](C)C[C@@]2(C)O)O[C@H](C)C[C@@H]1N(C)C [Erythromycin Ethylsuccinate] | 95.1% and 103% | 108 | 102 | 101 | 106 | 102 | 117 | 98.3
19 | Cc1cc(C)c(CN2CCc3c(Cl)cc(-c4c(C)noc4C)c(Cl)c3C2=O)c(=O)[nH]1 | 78.7% and 87.1% | 87.5 | 74.8 | 65.4 | 77.6 | 79.8 | 77.4 | 86.5
20 | CC(C)Cc1ccc(C(C)C(=O)O)cc1 (stereo not drawn) [Ibuprofen (Advil)] | 99.3% and 98.5% | 92.9 | 95.1 | 100 | 100 | 101 | 87.7 | 101
21 | Cc1ccccc1C(OCCN(C)C)c1ccccc1 (stereo not drawn) [Orphenadrine citrate (Norflex)] | 96.7% and 92% | 91.3 | 79.7 | 97.3 | 93.3 | 98.1 | 83.2 | 95

Row | Structure (SMILES) | cell viability (K562; SRSF2 genotype: SRSF2 P95H/wt) | cell viability (K562; SRSF2 genotype: SRSF2 wt/wt) [%] | cell viability (MARIMO; SRSF2 genotype: SRSF2 P95H/wt) [%] | cell viability (MARIMO; SRSF2 genotype: SRSF2 wt/wt) [%] | cell viability (MOLM14; SRSF2 genotype: SRSF2 P95H/wt) [%] | cell viability (MOLM14; SRSF2 genotype: SRSF2 wt/wt) [%] | cell viability (OCI-AML2; SRSF2 genotype: P95H/wt) [%] | cell viability (OCI-AML2; SRSF2 genotype: wt/wt) [%]
22 | O=C1C(=Cc2ccncc2)CCCC1=Cc1ccncc1 | 7.78% and 5.31% | 20.5 | 1.92 | 0.58 | 2.47 | 0.31 | 0.15 | 0.12
23 | CCCN(CCC)CCc1cccc2c1CC(=O)N2 [Ropinirole HCl] | 98.9% and 97.5% | 95.9 | 103 | 100 | 103 | 102 | 100 | 89.4
24 | CC(C)(Sc1cc(C(C)(C)C)c(O)c(C(C)(C)C)c1)Sc1cc(C(C)(C)C)c(O)c(C(C)(C)C)c1 [Probucol] | 98.5% and 99.2% | 102 | 99.7 | 105 | 102 | 105 | 105 | 103
25 | CC(C)C12CCC(C)(CC1)O2 [1,4-Cineole] | 104% and 101% | 104 | 103 | 103 | 105 | 110 | 99.4 | 97.7
26 | CC(C)C(C)C(O)C(O)C(C)C1CCC2C3COC(=O)C4CC(O)C(O)CC4(C)C3CCC12C (stereo not drawn) [Brassinolide] | 98.5% and 94.6% | 99.3 | 107 | 115 | 95.8 | 103 | 120 | 103
27 | COC(=O)N[C@H](C(=O)N1CCC[C@H]1C(=O)Nc1ccc([C@@H]2CC[C@@H](c3ccc(NC(=O)[C@@H]4CCCN4C(=O)[C@@H](NC(=O)OC)C(C)C)cc3)N2c2ccc(C(C)(C)C)cc2)cc1)C(C)C [Ombitasvir(ABT-267)] | 83.3% and 81.3% | 91 | 89.8 | 96.3 | 91.9 | 92.5 | 112 | 99.6
28 | CCCCCCCCCCCCCC(=S)NCCCC[C@H](NC(=O)OCc1ccccc1)C(=O)Nc1ccccc1 [Thiomyristoyl] | 82.1% and 77.7% | 81.9 | 81.4 | 97.3 | 82 | 83.8 | 90.2 | 86.3
29 | COc1ccccc1N1CCN(CCN(C(=O)C2CCCCC2)c2ccccn2)CC1 | 76.7% and 78.4% | 77.3 | 67.8 | 73 | 75.4 | 77.3 | 74.9 | 66.3
30 | CC(C)OC(=O)C(C(=O)OC(C)C)=C1SC=CS1 [Malotilate] | 92.5% and 94.4% | 93.6 | 76.5 | 83.6 | 89.5 | 99.4 | 85 | 88.8
31 | CCN(CC)c1ccc2c(-c3ccccc3C(=O)O)c3ccc(=[N+](CC)CC)cc-3oc2c1 [Rhodamine B] | 51.1% and 54.3% | 53 | 51.3 | 59.4 | 48.5 | 61 | 58.7 | 49.6
32 | C[C@@H]1CC(=O)c2c(ccc3c2C(=O)c2cccc(O)c2C3=O)C1 | 77.9% and 93.8% | 94.6 | 67.6 | 57.6 | 53.9 | 68.5 | 43.4 | 43.6
33 | COc1cccc2c1c(O)c(C(=O)N(C)c1ccc(C(F)(F)F)cc1)c(=O)n2C [Tasquinimod] | 108% and 106% | 99.1 | 109 | 116 | 106 | 106 | 101 | 110
34 | COCCOC(=O)C1=C(C)NC(C)=C(C(=O)OC(C)C)C1c1cccc([N+](=O)[O-])c1 (stereo not drawn) [Nimodipine (Nimotop)] | 88.8% and 92.4% | 99.3 | 85.2 | 92.7 | 87.6 | 99.4 | 83.7 | 88.4
35 | CC(=O)N[C@@H](CC(C)C)C(=O)N[C@@H](CC(C)C)C(=O)N[C@H](C=O)CCCNC(=N)N [Leupeptin Hemisulfate] | 94.1% and 83.4% | 86.2 | 90.8 | 97.3 | 85.8 | 90.1 | 97.4 | 97.7
36 | C[C@H]1[C@H](C)CC[C@]2(C(=O)O[C@@H]3O[C@H](CO[C@@H]4O[C@H](CO)[C@@H](O[C@@H]5O[C@H](C)[C@H](O)[C@@H](O)[C@H]5O)[C@H](O)[C@H]4O)[C@@H](O)[C@H](O)[C@H]3O)CC[C@]3(C)C(=CC[C@@H]4[C@@]5(C)C[C@@H](O)[C@H](O)[C@@](C)(CO)[C@@H]5CC[C@]43C)[C@H]12 [Asiaticoside] | 102% and 105% | 101 | 103 | 99.2 | 103 | 103 | 98.7 | 106
37 | COc1ccc(/C=C/c2cc(O)cc(O)c2)cc1O [Rhapontigenin] | 95.7% and 103% | 105 | 101 | 97.9 | 119 | 109 | 94.2 | 86.2
38 | CCNC(=O)CCC/C=C\C[C@@H]1[C@@H](/C=C/[C@@H](O)CCc2ccccc2)[C@H](O)C[C@@H]1O [Bimatoprost] | 99.5% and 99.1% | 96.8 | 95.4 | 98.3 | 98.4 | 98.3 | 105 | 98.8
39 | CCCc1nc(C)c2c(=O)[nH]c(-c3cc(S(=O)(=O)N4CCN(CC)CC4)ccc3OCC)nn12 [Vardenafil Hydrochloride Trihydrate (Vivanza] | 99.1% and 107% | 97.1 | 110 | 108 | 105 | 106 | 135 | 115
40 | OCC(O)C(O)CO (stereo not drawn) [Erythritol] | 100% and 105% | 99.9 | 98.4 | 106 | 101 | 101 | 98.2 | 110
41 | CN1CCN(c2ccc(-c3ccncc3-c3cc(F)c(O)c(F)c3)cc2)CC1 | 94.2% and 97.1% | 95.9 | 80.1 | 85.4 | 66.4 | 88.8 | 99.5 | 91.1

Source: the supplement of paper PMC10981050
